PubChem BioAssay (NCATS)
Records with an inconclusive call do not appear. A call without a number means that no potency is given here. The source made the active and inactive calls. Unless noted, calls follow the shape of the dose curve; as a rule, active = well fitted curve in the direction sought with a large enough effect; inconclusive = small, poorly fitted or top-dose-only effect, or another doubt; inactive = no such curve, though single readings can be large; an effect the other way counts as inactive or inconclusive.

Tests used:
[1] = biological target: Phospholipid hydroperoxide glutathione peroxidase GPX4 (Homo sapiens) (UniProt P36969); experiment: Primary qHTS Assay for Inhibitors of Recombinant Selenoprotein Glutathione Peroxidase 4 (GPX4) (AID 1845192); also: nearly all actives have a fitted effect of over 65% in size
Sequence of Phospholipid hydroperoxide glutathione peroxidase GPX4 (Homo sapiens) (P36969 whole entry, looked up): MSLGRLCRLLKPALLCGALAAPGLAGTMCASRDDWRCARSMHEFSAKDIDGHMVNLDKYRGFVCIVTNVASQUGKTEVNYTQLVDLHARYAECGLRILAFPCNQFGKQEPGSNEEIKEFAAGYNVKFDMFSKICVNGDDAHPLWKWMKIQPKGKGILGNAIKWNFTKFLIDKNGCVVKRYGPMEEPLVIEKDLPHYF
Method in brief: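 GR-coupled readout: 100 nM GR, 1 mM GSH, 0.5 mM NADPH; NADPH fluorescence (ex 340/em 450 nm) read at t=0 and after 15 min RT. GPX4 200 nM, preincubated 30 min with compound; substrate 0.5 mM CHP.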

[2] = Primary fluorescence-based thiol-reactive (MSTI) qHTS assay for identification of artifact compounds. (AID 1845221); also: nearly all actives have a fitted effect of over 65% in size; also: potency is read from the fitted curve at half-maximal effect
Method in brief: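 MSTI probe at 4 uM final in 2% DMSO/PBS pH 7.4; compounds, 1 h at room temperature in dark. Fluorescence Ex/Em 525/598 nm, normalised to Acetyl-MSTI and MSTI, fitted to 4-parameter Hill.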

[3] = biological target: Luciferin 4-monooxygenase (Photinus pyralis) (UniProt P08659); experiment: Primary firefly luciferase (FLuc) qHTS assay for identification of artifact compounds. (AID 1845220); also: nearly all actives have a fitted effect of over 60% in size; also: potency is read from the fitted curve at half-maximal effect
Method in brief: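 qHTS, 15 min compound preincubation with substrate (10 uM luciferin, 10 uM ATP) at RT, then 10 nM FLuc; 5 min; luminescence; % inhibition vs no-enzyme/DMSO controls, 4-parameter Hill fit.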

[4] = tested on: Nanoluciferase (engineered Oplophorus gracilirostris luciferase); experiment: Primary Nanoluciferase (NLuc) qHTS assay for identification of artifact compounds. (AID 1845222); also: potency is read from the fitted curve at half-maximal effect
Method in brief: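 Luminescence read-out of secreted NLuc in S16 cell conditioned medium (1:55); compounds tested with 15 min RT preincubation, then Nano-Glo substrate 1:100, 5 min. % inhibition vs no-enzyme and DMSO controls, 4-parameter Hill fit.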

[5] = Primary redox qHTS assay for identification of artifact compounds. (AID 1845223); also: potency is read from the fitted curve at half-maximal effect
Method in brief: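 Amplex Red (25 uM) and HRP (250 mU/mL) in HBSS, with compounds for 15 min, then 250 uM DTT for 30 min, room temperature, dark. Fluorescence 525/598 nm read; normalized to DMSO and 10 uM DA3003; Hill fit.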

[6] = qHTS drug screen for cell cycle checkpoint inhibitors in PARPi-resistant BRCA-mutant ovarian cancer cell lines. (AID 1963452; calls by dose curve; also: potency is read from the fitted curve at half-maximal effect); settings: PEO1/OlaR viability, CellTiter-Glo luminescence, 96 h; for Z-AUC: stronger effect = lower value
Method in brief: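 PEO1, PEO4 and PEO1/OlaR ovarian cancer cells, 600 per well, exposed 96 h at 37C to a dilution series. Viability read by CellTiter-Glo luminescence, normalized to DMSO and empty wells; activity summarized as Z-AUC.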

[7] = measured here: PEO1 parental Z-AUC

For `N#CC1C(=O)Nc2scc(-c3ccc(-c4ccccc4O)cc3)c2C1=O` (configuration not stated), the Potency [1] was “inactive” and the Potency [2] was “inactive”.
With `CC(C)(C)NCC(O)COc1cccc2c1CCCC2=O` (configuration not stated) the Potency [1] was “inactive”, the Potency [3] was “inactive” and the Potency [2] was “inactive”. For the same molecule, the Potency [4] was “inactive” and the Potency [5] was “inactive”.
For `C(#Cc1cccc(CN2CCOCC2)c1)CCN1CCCCC1`, the Potency [1] was “inactive”, the Potency [3] was “inactive” and the Potency [2] was “inactive”. The Potency [4] was “inactive” and the Potency [5] was “inactive”.
In the case of `CCC[C@@H]1C[C@@H](C(=O)N[C@H](C(C)Cl)[C@H]2O[C@H](SC)[C@H](O)[C@@H](O)[C@H]2O)N(C)C1` (some centres not stated), the Potency [1] is reported as “inactive”, the Potency [3] is reported as “inactive” and the Potency [2] is reported as “inactive”. For the same molecule, the Potency [4] was “inactive” and the Potency [5] was “inactive”.
With `c1ccc(Nc2nc3c(s2)CCCc2[nH]ncc2-3)nc1` the Potency [1] was “inactive”, the Potency [3] was 8.49 µM (active) and the Potency [2] was 1.5 µM (active). For the same molecule, the Potency [4] was “inactive” and the Potency [5] was “inactive”.
With `COc1cc2c(cc1O)CCN[C@]21CS[C@@H]2c3c(OC(C)=O)c(C)c4c(c3[C@H](COC1=O)N1[C@@H]2[C@H]2c3c(cc(C)c(OC)c3O)C[C@@H]([C@@H]1O)N2C)OCO4` the Potency [6] was 0.0399 µM (active), the Z-AUC [6, 7] was -2.17 and the Z-AUC ([6]; measured here: PEO4 Z-AUC) was -1.65.
For `CC(=O)Oc1cc2c(s1)CCN([C@H](C(=O)C1CC1)c1ccccc1F)C2`, the Potency [1] was “inactive”, the Potency [3] was “inactive” and the Potency [5] was “inactive”.
With `C=C(C)C(=O)O[C@H]1C[C@@](C)(OC(C)=O)[C@@]2(O)CC[C@@](C)(O)[C@H](OC(C)=O)[C@@]23OC(=O)C(COC)=C13` the Potency [1] was “inactive”, the Potency [3] was “inactive” and the Potency [5] was “inactive”.
With `CC1(C)O[C@]23C[C@H]1C[C@H](OC(=O)c1ccoc1)[C@]2(C)[C@@H](OC(=O)c1ccoc1)CCC3(C)O` (some centres not stated) the Potency [1] was “inactive”, the Potency [3] was “inactive” and the Potency [2] was “inactive”. For the same molecule, the Potency [4] was “inactive” and the Potency [5] was “inactive”.
With `C#Cc1cnc2[nH]c(=O)n(C(CC)CC)c2n1` the Potency [3] was “inactive”, the Potency [4] was “inactive” and the Potency [5] was “inactive”.
With `O=C(O)c1cnn(-c2nc3cc(OC(F)(F)F)c(Cl)cc3[nH]2)c1` the Potency [3] was 3.01 µM (active), the Potency [2] was “inactive” and the Potency [5] was “inactive”. For the same molecule, the Z-AUC [6] was 0.292 (inactive), the Z-AUC [6, 7] was -0.102 and the Z-AUC ([6]; measured here: PEO4 Z-AUC) was -0.0473.
With `COc1cccc(-n2nc(C(=O)O)cc2-c2ccc(C3CCCCC3)c(Cl)c2)c1` the Potency [3] was “inactive”, the Potency [2] was “inactive” and the Potency [4] was “inactive”. For the same molecule, the Potency [5] was “inactive”.
In the case of `Cn1c(=O)cc(N2CCCC(N)C2)n(Cc2ccccc2C#N)c1=O` (configuration not stated), the Potency [1] is reported as “inactive”, the Potency [3] is reported as “inactive” and the Potency [4] is reported as “inactive”. For the same molecule, the Potency [5] was “inactive”.
For `CC1CCC2C(C(=O)O)=CC3C(O)C(C)(C)CC123` (configuration not stated), the Potency [1] was “inactive”, the Potency [3] was “inactive” and the Potency [4] was “inactive”.
With `Cc1nn(C)c2c1C(c1ccc(C(F)(F)F)cc1)C(C#N)=C(N)O2` (configuration not stated) the Potency [1] was “inactive”, the Potency [3] was “inactive” and the Potency [2] was 6.7 µM (active). The Potency [5] was 4.23 µM (active), the Z-AUC [6] was 0.183 (inactive) and the Z-AUC [6, 7] was 1.31. It also gave a Z-AUC ([6]; measured here: PEO4 Z-AUC) of 1.26.
With `COC(=O)C12C(=O)C(C)=C(O)C1(C)C(C)=CC1C34CCC(OC3=O)C(C)(C)C4CCC12C` (configuration not stated) the Potency [1] was “inactive”, the Potency [3] was “inactive” and the Potency [4] was “inactive”.
With `COc1cc(C2OCC3C(c4ccc(OC5OC(CO)C(O)C(O)C5O)c(OC)c4)OCC23)ccc1O` (configuration not stated) the Potency [1] was “inactive”, the Potency [3] was “inactive” and the Potency [2] was “inactive”. The Potency [4] was “inactive” and the Potency [5] was “inactive”.
With `O=C(NN1CCCCC1)c1nn(-c2ccc(Cl)cc2Cl)c(-c2ccc(C#Cc3ccc(C(F)(F)F)cc3)s2)c1CNS(=O)(=O)N1CCCC1` the Potency [1] was “inactive”, the Potency [3] was “inactive” and the Potency [2] was “inactive”. The Potency [4] was “inactive” and the Potency [5] was “inactive”.
For `Cc1nnc(C(C)C)n1C1CC2CCC(C1)N2CCC(NC(=O)C1CCC(F)(F)CC1)c1ccccc1` (configuration not stated), the Potency [1] was “inactive”, the Potency [3] was “inactive” and the Potency [2] was “inactive”. For the same molecule, the Potency [4] was “inactive” and the Potency [5] was “inactive”.
With `O=C(O)C[C@@H](NC(=O)c1cc(-c2ccc(-c3ccncc3)cc2)cs1)c1ccccc1` the Potency [3] was 6.75 µM (active), the Potency [2] was “inactive” and the Potency [5] was “inactive”.
In the case of `CC(C)(OC1OC(CO)C(O)C(O)C1O)C1CCC(O)(CO)C2CC(O)C(C)(O)C2C1` (configuration not stated), the Potency [1] is reported as “inactive”, the Potency [3] is reported as “inactive” and the Potency [2] is reported as “inactive”. The Potency [4] was “inactive” and the Potency [5] was “inactive”.
In the case of `O=S(=O)(NC1CCNCC1)c1cc(S(=O)(=O)c2ccccc2)ccc1C(F)(F)F`, the Potency [3] is reported as “inactive”, the Potency [2] is reported as “inactive” and the Potency [4] is reported as “inactive”. The Potency [5] was “inactive”.
With `COc1c2c(c(C)c3c1C(=O)OC3)OC1(C)CC(O)C3(O)C(C)(C)OC(=O)CCC3(C)C1C2` (configuration not stated) the Potency [1] was “inactive”, the Potency [3] was “inactive” and the Potency [2] was “inactive”. The Potency [5] was “inactive”.
In the case of `CCOc1c2c(c(OCC)c3ccccc13)C(=O)N(c1ccc(CC(=O)NS(=O)(=O)c3ccccc3)cc1)C2`, the Potency [1] is reported as “inactive”, the Potency [2] is reported as “inactive” and the Potency [4] is reported as 12 µM (active).
With `C[C@@H]1CCN(C(=O)CC#N)C[C@@H]1N(C)c1ncnc2[nH]ccc12` the Potency [1] was “inactive”, the Z-AUC [6] was 1.14 (inactive) and the Z-AUC [6, 7] was 0.765. For the same molecule, the Z-AUC ([6]; measured here: PEO4 Z-AUC) was 1.24.
For `CC[C@@H](c1ccc(F)c(F)c1)n1c(C(=O)OC)c(-c2ccno2)[nH]c1=S`, the Potency [1] was “inactive”, the Potency [3] was “inactive” and the Potency [4] was “inactive”.
For `C=Cc1cc(O)cc2nc(-c3ccc(O)c(F)c3)oc12`, the Potency [4] was “inactive”, the Potency [5] was “inactive” and the Z-AUC [6] was 0.0399 (inactive). For the same molecule, the Z-AUC [6, 7] was 0.836 and the Z-AUC ([6]; measured here: PEO4 Z-AUC) was 0.548.
For `O=c1ccn(C2OC(CO)C(O)C2O)c(=O)[nH]1` (configuration not stated), the Potency [1] was “inactive”, the Potency [3] was “inactive” and the Potency [2] was “inactive”. For the same molecule, the Potency [4] was “inactive” and the Potency [5] was “inactive”.
